From PubChem BioAssay (NCI)
The panel holds about 79,000 compounds, 15% with a hit somewhere; the sample as a whole holds those more often. Calls of active or inactive are those of the source. Rule as the data show it: active = growth inhibition above about 70%; inactive = the rest.

What was measured:
[1] = NCI Yeast Anticancer Drug Screen. Data for the rad52 strain (AID 147);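 also: 0% = growth of vehicle-treated control cultures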; details: S. cerevisiae rad52 mutant growth inhibition, stronger effect = higher value
Summary of the method: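 Vehicle-treated cultures served as the reference for growth inhibition of compound-exposed yeast bearing a DNA repair mutation.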

[2] = NCI Yeast Anticancer Drug Screen. Data for the wt1 strain (AID 149);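 also: 0% = growth of vehicle-treated wt1 cultures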; details: S. cerevisiae wt1 strain (SPY 50644) growth inhibition, stronger effect = higher value
Summary of the method: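 Vehicle-normalised growth inhibition; strain wt1; compound exposure.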

[3] = NCI Yeast Anticancer Drug Screen. Data for the rad50EPP+ strain (AID 151);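 also: 0% = growth of vehicle-treated control cultures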; details: S. cerevisiae rad50 mutant strain, stronger effect = higher value
Summary of the method: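 In this screen, rad50EPP+ yeast were exposed to compounds. Growth inhibition was scored against vehicle-treated controls.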

[4] = NCI Yeast Anticancer Drug Screen. Data for the mgt1 strain (AID 153); details: S. cerevisiae mgt1 mutant growth inhibition, stronger effect = higher value
Summary of the method: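 mgt1 strain exposed; growth vs vehicle control recorded as inhibition.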

[5] = NCI Yeast Anticancer Drug Screen. Data for the mec2-1 strain (AID 157); details: S. cerevisiae mec2-1 strain, stronger effect = higher value
Summary of the method: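 Vehicle-treated cultures served as reference for growth inhibition of compound-exposed mec2-1 yeast.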

[6] = NCI Yeast Anticancer Drug Screen. Data for the rad14 strain (AID 159);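 also: 0% = growth of vehicle-treated control cultures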; details: S. cerevisiae rad14 strain growth inhibition, stronger effect = higher value
Summary of the method: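 Vehicle-treated cultures served as the baseline for growth inhibition of a DNA repair-mutant yeast strain exposed to each compound.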

[7] = NCI Yeast Anticancer Drug Screen. Data for the sgs1 mgt1 strain (AID 161);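 also: 0% = growth of cultures given vehicle only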; details: S. cerevisiae sgs1 mgt1 strain, stronger effect = higher value
Summary of the method: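 Genetically altered yeast, compound exposure, growth inhibition relative to vehicle.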

[8] = NCI Yeast Anticancer Drug Screen. Data for the CLN2oe strain (AID 163);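 also: 0% = growth of vehicle-only control cultures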; details: S. cerevisiae CLN2oe strain, stronger effect = higher value
Summary of the method: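 Inhibition relative to vehicle-treated yeast is reported. Cells: strain with genetic alteration in cell-cycle control, grown with compound.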

[9] = NCI Yeast Anticancer Drug Screen. Data for the cln2 rad14 strain (AID 165);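 also: 0% = growth equal to vehicle treated cultures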; details: S. cerevisiae cln2 rad14 strain, stronger effect = higher value
Summary of the method: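 Each compound was tested on cln2 rad14 yeast. Inhibition of growth was calculated against vehicle-exposed controls.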

[10] = NCI Yeast Anticancer Drug Screen. Data for the bub3 strain (AID 167); details: S. cerevisiae bub3 mutant strain, stronger effect = higher value
Summary of the method: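 Inhibition values come from growth of compound-treated mutant yeast normalised to vehicle-treated controls.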

[11] = NCI Yeast Anticancer Drug Screen. Data for the wt2 strain (AID 169);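 also: 0% = growth of vehicle-treated yeast cultures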; details: S. cerevisiae wt2 strain growth inhibition, stronger effect = higher value
Summary of the method: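 Inhibition of yeast growth was determined after compound treatment, normalised to controls receiving only vehicle.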

[12] = NCI Yeast Anticancer Drug Screen. Data for the sgs1 strain (AID 173);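 also: 0% = growth of vehicle-only control cultures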; details: S. cerevisiae sgs1 mutant, stronger effect = higher value
Summary of the method: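 Screen format: yeast with repair or checkpoint alterations, compound exposure, growth read relative to vehicle.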

[13] = NCI Yeast Anticancer Drug Screen. Data for the mlh1 rad18 strain (AID 175); details: S. cerevisiae mlh1 rad18 strain growth inhibition, stronger effect = higher value
Summary of the method: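 Vehicle-treated cultures served as the reference for growth inhibition in a yeast strain carrying DNA damage repair alterations exposed to each compound.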

[14] = NCI Yeast Anticancer Drug Screen. Data for the rad18 strain (AID 177); details: S. cerevisiae rad18 mutant growth inhibition, stronger effect = higher value
Summary of the method: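 Test articles were incubated with altered yeast defective in DNA damage repair. Results are given as inhibition of growth versus vehicle.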

[15] = NCI Yeast Anticancer Drug Screen. Data for the mlh1 strain (AID 171);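 also: 0% = growth of vehicle-treated control cultures of the same strain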; details: S. cerevisiae mlh1 strain growth inhibition, stronger effect = higher value
Summary of the method: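 Vehicle-normalised growth inhibition of a repair- or checkpoint-altered yeast strain following compound treatment.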

[16] = NCI Yeast Anticancer Drug Screen. Data for the rad50 strain (AID 155);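 also: 0% = growth of vehicle-only cultures of the same strain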; details: S. cerevisiae rad50 strain growth inhibition, stronger effect = higher value
Summary of the method: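 A DNA repair-deficient yeast mutant serves as the test organism; compound-induced growth inhibition is calculated against vehicle-treated cells.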

[17] = at 5.0 µM (retest, dose inferred, filed as 0.5)
[18] = at 50.0 µM (retest, dose inferred, filed as 5.0)

Measured: growth inhibition

CCOP(=O)(OCC)C(Cc1ccccc1)N=C(c1ccccc1)c1ccccc1 (stereo not given)
inactive: [1]; at 1.2 µM -21% | [1]; at 3.7 µM -16% | [1]; at 11.0 µM 4% | [2]; at 1.2 µM -18% | [2]; at 3.7 µM -28% | [2]; at 11.0 µM -5% | [3]; at 1.2 µM 8% | [3]; at 3.7 µM 12% | [3]; at 11.0 µM 44% | [4]; at 1.2 µM 16% | [4]; at 3.7 µM -6% | [4]; at 11.0 µM 10% | [5]; at 1.2 µM 18% | [5]; at 3.7 µM 8% | [5]; [17] -3% | [5]; at 11.0 µM 18% | [5]; [18] 4% | [6]; at 1.2 µM 2% | [6]; at 3.7 µM -6% | [6]; at 11.0 µM -8% | [7]; [17] -14% | [7]; [18] -1% | [8]; at 1.2 µM -50% | [8]; at 3.7 µM -18% | [8]; at 11.0 µM -21% | [9]; [17] -1% | [9]; [18] -1% | [10]; at 1.2 µM -35% | [10]; at 3.7 µM -35% | [10]; [17] -7% | [10]; at 11.0 µM -41% | [10]; [18] -11% | [11]; at 1.2 µM 6% | [11]; at 3.7 µM 6% | [11]; at 11.0 µM -2% | [12]; at 1.2 µM 7% | [12]; at 3.7 µM 10% | [12]; at 11.0 µM 15% | [13]; [17] -18% | [13]; [18] 22% | [14]; at 1.2 µM 8% | [14]; at 3.7 µM 4% | [14]; at 11.0 µM 29%
active: [1]; at 33.0 µM 91% | [1]; at 100.0 µM 98% | [2]; at 33.0 µM 95% | [2]; at 100.0 µM 98% | [3]; at 33.0 µM 81% | [3]; at 100.0 µM 94% | [4]; at 33.0 µM 86% | [4]; at 100.0 µM 98% | [5]; at 33.0 µM 97% | [5]; at 50.0 µM 70.5% | [5]; at 100.0 µM 98% | [6]; at 33.0 µM 73% | [6]; at 100.0 µM 98% | [7]; at 50.0 µM 98.8% | [8]; at 33.0 µM 87% | [8]; at 100.0 µM 98% | [9]; at 50.0 µM 97.8% | [10]; at 33.0 µM 88% | [10]; at 50.0 µM 99% | [10]; at 100.0 µM 98% | [11]; at 33.0 µM 97% | [11]; at 100.0 µM 98% | [12]; at 33.0 µM 93% | [12]; at 100.0 µM 97% | [13]; at 50.0 µM 98.7% | [14]; at 33.0 µM 87% | [14]; at 100.0 µM 98%

S=C(Nc1ccc(Cl)cc1)SC1CCCCC1
inactive: [1]; at 1.2 µM 6% | [1]; at 3.7 µM 24% | [1]; at 11.0 µM 34% | [2]; at 1.2 µM 7% | [2]; at 3.7 µM 0% | [2]; at 11.0 µM 47% | [3]; at 1.2 µM 7% | [3]; at 3.7 µM 22% | [3]; at 11.0 µM 61% | [4]; at 1.2 µM 16% | [4]; at 3.7 µM 40% | [4]; at 11.0 µM 33% | [5]; at 1.2 µM -17% | [5]; at 3.7 µM 7% | [5]; [17] 1% | [5]; [18] 40% | [6]; at 1.2 µM -24% | [6]; at 3.7 µM -20% | [6]; at 11.0 µM 27% | [7]; [17] 18% | [8]; at 1.2 µM -2% | [8]; at 3.7 µM -7% | [8]; at 11.0 µM 43% | [9]; [17] -6% | [9]; [18] 31% | [10]; at 1.2 µM -18% | [10]; at 3.7 µM -36% | [10]; [17] 17% | [10]; at 11.0 µM 25% | [10]; [18] 51% | [15]; at 1.2 µM 4% | [15]; at 3.7 µM 19% | [15]; at 11.0 µM 50% | [12]; at 1.2 µM 0% | [12]; at 3.7 µM 2% | [12]; at 11.0 µM 51% | [13]; [17] -2% | [14]; at 1.2 µM -8% | [14]; at 3.7 µM -7% | [14]; at 11.0 µM 48%
active: [1]; at 33.0 µM 96% | [1]; at 100.0 µM 98% | [2]; at 33.0 µM 98% | [2]; at 100.0 µM 98% | [3]; at 33.0 µM 98% | [3]; at 100.0 µM 98% | [4]; at 33.0 µM 98% | [4]; at 100.0 µM 99% | [5]; at 11.0 µM 93% | [5]; at 33.0 µM 99% | [5]; at 50.0 µM 85.5% | [5]; at 100.0 µM 96% | [6]; at 33.0 µM 97% | [6]; at 100.0 µM 97% | [7]; [18] 79% | [7]; at 50.0 µM 86.5% | [8]; at 33.0 µM 96% | [8]; at 100.0 µM 99% | [9]; at 50.0 µM 87.7% | [10]; at 33.0 µM 93% | [10]; at 50.0 µM 83% | [10]; at 100.0 µM 98% | [15]; at 33.0 µM 98% | [15]; at 100.0 µM 99% | [12]; at 33.0 µM 98% | [12]; at 100.0 µM 98% | [13]; [18] 91% | [13]; at 50.0 µM 91.8% | [14]; at 33.0 µM 97% | [14]; at 100.0 µM 98%

c1ccc2c(c1)C(=NCCCN1CCCCCC1)c1cccn1-2
inactive: [1]; at 1.2 µM -3% | [1]; at 3.7 µM -5% | [1]; at 11.0 µM -5% | [1]; at 33.0 µM -6% | [2]; at 1.2 µM -2% | [2]; at 3.7 µM -1% | [2]; at 11.0 µM 2% | [2]; at 33.0 µM -1% | [3]; at 1.2 µM -3% | [3]; at 3.7 µM -4% | [3]; at 11.0 µM -4% | [3]; at 33.0 µM 3% | [3]; at 100.0 µM 63% | [4]; at 1.2 µM -4% | [4]; at 3.7 µM -1% | [4]; at 11.0 µM -1% | [4]; at 33.0 µM 3% | [16]; at 1.2 µM -3% | [16]; at 3.7 µM -8% | [16]; [17] -3% | [16]; at 11.0 µM -9% | [16]; at 33.0 µM -6% | [16]; [18] -6% | [5]; at 1.2 µM -3% | [5]; at 3.7 µM 1% | [5]; [17] 0% | [5]; at 11.0 µM 4% | [5]; at 33.0 µM 0% | [5]; [18] -3% | [5]; at 50.0 µM 68.2% | [7]; [17] 2% | [7]; [18] -7% | [8]; at 1.2 µM -10% | [8]; at 3.7 µM -15% | [8]; at 11.0 µM -23% | [8]; at 33.0 µM -18% | [9]; [17] -7% | [9]; [18] -5% | [9]; at 50.0 µM 61.4% | [10]; at 1.2 µM 0% | [10]; at 3.7 µM -4% | [10]; [17] 6% | [10]; at 11.0 µM 0% | [10]; at 33.0 µM 10% | [10]; [18] -3% | [11]; at 1.2 µM -2% | [11]; at 3.7 µM -4% | [11]; at 11.0 µM -2% | [11]; at 33.0 µM -3%
active: [1]; at 100.0 µM 97% | [2]; at 100.0 µM 93% | [4]; at 100.0 µM 97% | [16]; at 50.0 µM 78.2% | [16]; at 100.0 µM 97% | [5]; at 100.0 µM 98% | [7]; at 50.0 µM 84.5% | [8]; at 100.0 µM 93% | [10]; at 50.0 µM 94.9% | [10]; at 100.0 µM 97% | [11]; at 100.0 µM 96%
